# GBA mod – modulators of human glucocerebrosidase. purified enzyme, resorufin glucoside fluorescence (screen aimed at inhibitors), 20 min. Potency, µM. 1.1% of 48,000 active. AID 360; in the data active means potency below about 15 µM; inconclusive means mostly about 16 µM to 33 µM;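 further: the screen sought inhibitors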
#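 Wild-type enzyme at 0.2 nM final in 50mM citric acid/KH2PO4, 10mM sodium taurocholate, 0.01% tween-20, pH 5.9, with resorufin beta-D-glucopyranoside at 30 uM final. Compounds titrated, 20 min at RT, red fluorescence read; AC50 from titration.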
# TSHR agonist – TSH receptor (human) agonism; HEK293-CNG-TSHR cells (CNG channel as cAMP sensor), membrane potential dye, cAMP; Potency, µM (doses to about 57.1 µM), for inactives: at the top dose activation, usual class: activators; 0.48% of 73,000 active; P16473; active means well fitted activation curve with a large enough effect in the main read-out, with a control signal flat, not every such curve was filed as active; inconclusive means small, poorly fitted or top-dose-only effect, or a change in a side signal; inactive means no such curve, though single readings can be large or run the other way; % of control where 0% means no effect;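 further: the control signal comes from parental cells without the receptor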
#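 HEK 293 cells stably expressing TSHR and a cAMP-gated CNG channel; parental CNG-only cells as counterscreen. Cells preloaded 60 min with membrane potential dye plus 100 uM RO 20-1724, then compound 30 min; fluorescence read at 590 nm.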
# HEK293 cAMP cs – parental HEK293 cAMP activation (counter-screen); Potency, µM (doses to about 57.1 µM), for inactives: at the highest dose activation, actives largely listed as activators; parental HEK293 CNG cAMP sensor, membrane potential fluorescence; AID 938; 2.5% of 73,000 active; further: % of control where 0% means no effect; nearly all actives have a fitted effect of over 55% in size
#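 Parental HEK 293 cells stably expressing a cAMP-gated CNG channel were loaded with membrane potential dye containing 100 uM RO 20-1724 for 60 min. Compound added for 30 min; depolarization read as fluorescence intensity at 590 nm.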
# PK Bst – alters activity of Bacillus stearothermophilus pyruvate kinase | 1.2% of 51,000 active | Potency, µM | purified pyruvate kinase, luminescence ATP production; ribose 5-phosphate activator present at AC10; in the data active means potency below about 11 µM; inconclusive means mostly about 12 µM to 25 µM;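 the screen sought inhibitors and activators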;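 further: scaled between full activation by ribose 5 phosphate and full inhibition by luteolin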
# ERK AVP inh – vasopressin-driven ERK pathway inhibition | HEK293-V1b, vasopressin-stimulated pERK AlphaScreen | Potency, µM (series often up to 57.5 µM), without a hit: at the highest dose activity, negative = inhibition, actives largely listed as inhibitors | 0.99% of 72,000 active | AID 995; further: on the % scale 0 is the no-effect control and ±100 the full control effect; nearly all actives have a fitted effect of over 55% in size
#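 Phosphorylated ERK1/2 detected via AlphaScreen bead proximity in lysates of V1b-expressing HEK293 cells given 25 nM vasopressin for 5 min after 30 min compound exposure (37 °C). AC50 from Hill equation; basal DMSO 0%, vasopressin 100%.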
# FLuc inh – firefly luciferase inhibition. AID 411. Potency, µM (top dose mostly 57.1 µM), for inactives: at the top dose activity change, negative = inhibition, actives largely listed as inhibitors. 2.2% of 72,000 active. purified firefly luciferase, luminescence, 8 min; further: on the % scale 0 is the no-effect control and ±100 the full control effect; nearly all actives have a fitted effect of over 40% in size
# Target sequence (P08659 whole entry, looked up): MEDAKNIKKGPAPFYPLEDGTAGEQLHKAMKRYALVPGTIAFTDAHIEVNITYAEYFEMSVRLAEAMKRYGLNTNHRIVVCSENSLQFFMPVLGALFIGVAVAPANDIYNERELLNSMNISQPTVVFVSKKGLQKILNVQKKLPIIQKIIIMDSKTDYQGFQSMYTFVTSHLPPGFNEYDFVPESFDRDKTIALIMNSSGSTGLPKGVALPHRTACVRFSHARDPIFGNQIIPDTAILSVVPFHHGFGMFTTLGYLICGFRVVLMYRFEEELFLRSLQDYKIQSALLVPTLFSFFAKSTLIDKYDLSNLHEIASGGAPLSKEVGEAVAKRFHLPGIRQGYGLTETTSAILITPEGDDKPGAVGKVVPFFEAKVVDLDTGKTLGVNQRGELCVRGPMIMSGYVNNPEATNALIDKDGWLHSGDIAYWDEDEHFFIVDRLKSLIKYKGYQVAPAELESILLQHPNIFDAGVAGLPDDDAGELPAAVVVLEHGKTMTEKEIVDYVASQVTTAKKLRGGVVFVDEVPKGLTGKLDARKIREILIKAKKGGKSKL
#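 Firefly luciferase (PKLight detection mix) with 10 uM ATP in pH 7.2 imidazole buffer (KCl, MgCl2, Tween 20, BSA). Compounds tested across a concentration series (qHTS). Luminescence read after 8 min at ambient temperature.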
# * hit, by the source's call; i = inactive; ? = inconclusive; . = no result given; ! = a repeat was not active; [ ] = dose if it differs, or a comment. In the library only some 6.1% were active in any assay of this set; here they are far more common. Unless noted, the call rests on the fitted dose curve; in most records, active means well fitted curve in the direction sought with a large enough effect; inconclusive means small, poorly fitted or top-dose-only effect, or another doubt; inactive means no such curve, though single readings can be large; an effect the other way counts as inactive or inconclusive. Potency means the concentration at half of the fitted maximal effect.
SMILES,GBA mod,TSHR agonist,HEK293 cAMP cs,PK Bst,ERK AVP inh,FLuc inh
O=S(=O)(c1ccccc1)N1CCC2(CCCN(c3ccccc3)C2)CC1,.,?,25µM*,.,16%,0%[11.4 µM]
Cc1occc1-c1nnc(SCC(=O)Nc2ccccc2N2CCCCC2)n1C,>77,?,32µM*,>57,-5%,-2%
COc1ccc(C2C(C(=O)N3CC(C)CC(C)C3)c3ccccc3C(=O)N2C)cc1 (stereo not given),>77,?,16µM*,>57,10%,2%
CCn1nnnc1NCc1cccn1C,>77,?,25µM*,>57,13%,-1%
CC(=O)OC[C@@H]1O[C@@H](O/N=C2/C[C@@H](O)[C@@H](O)[C@@H]3[C@@H]4C(=O)N(Cc5ccccc5)C(=O)[C@H]4CC[C@@H]23)[C@H](OC(C)=O)[C@H](OC(C)=O)[C@@H]1OC(C)=O,.,-5%[11.4 µM],8%[11.4 µM],.,7%[11.5 µM],1%[11.4 µM]
C[C@H]1[C@H](C)OC(=O)C[C@H](O)C[C@H](O)C[C@H](O)CC[C@H](O)[C@H](O)CC(=O)C[C@H](O)[C@H](C(=O)O)[C@H](O)C[C@H](O[C@@H]2O[C@@H](C)[C@H](O)[C@@H](N)[C@@H]2O)C=CC=CC=CC=CCCC=CC=C[C@@](C)(O)[C@H]1O,.,?,?,.,-4%[11.5 µM],2%[11.4 µM]
COCCn1c(-c2ccc(Cl)cc2)cnc1SCC(=O)NCc1cccs1,>77,?,10µM*,>57,-20%,4%
COc1cccc2sc(N(C)c3ccccc3)nc12,>77,14%,11%,8.1*,-29%,7.9µM*
COC(=O)c1cccc(CSc2nnc(-c3ccco3)n2-c2ccccc2)c1,>77,?,20µM*,>57,4%,0%
NC1=C2NC=N[C@@H]2N(C/C=C\c2ccccc2)C=N1,.,-2%[11.4 µM],-3%[11.4 µM],.,-7%[11.5 µM],0%[11.4 µM]
O=S(=O)(Nc1ccc(-c2cn3ccsc3n2)cc1)c1ccc2c(c1)OCCO2,15*,.,24%,>57,-19%,-8%
O=C1C[C@@H](O)[C@@H](O)[C@H]2[C@@H]3C(=O)N(C4CCCCC4)C(=O)[C@@H]3CC[C@H]12,.,-4%[11.4 µM],0%[11.4 µM],.,19%[11.5 µM],1%[11.4 µM]
CCCn1c(=N)n(CCOc2ccc(OC)cc2)c2ccccc21,5.9*,10%,9%,>57,-7%,-5%
CCOC(=O)N/N=C1/C[C@@H](O)[C@@H](O)[C@@H]2[C@@H]3C(=O)N([C@@H](C)c4ccccc4)C(=O)[C@H]3CC[C@H]12,.,0%[11.4 µM],4%[11.4 µM],.,-8%[11.5 µM],0%[11.4 µM]
O=C(CSc1nc2ccccc2c(=O)n1-c1ccccc1)NCc1ccco1,>77,?,25µM*,>57,9%,-1%
COC(=O)C/C=C\[C@@H](C)[C@@H]1C=C[C@H](OC(C)=O)[C@H](COC(C)=O)O1,.,14%[11.4 µM],2%[11.4 µM],.,23%[11.5 µM],1%[11.4 µM]
O=C(Nc1ccccc1N1CCN(C(=O)c2ccc(Cl)cc2)CC1)c1cc2ccccc2o1,>77,?,?,>57,-8%,3%
CCN1CCN(C(=O)c2cnn3c(C(F)F)cc(-c4ccc(C)cc4)nc23)CC1,>77,?,16µM*,>57,4%,3%
CCOC(=O)c1c(C)[nH]c(C)c1C(=O)COc1ccc(NC(=O)c2ccco2)cc1,.,-2%,1%,>57,25µM*,-3%
CN(C)CC(C)(C)CNC(=O)c1ccc(-n2c(=O)c(=O)[nH]c3ccccc32)cc1,.,10%,-19%,.,.,.
CCn1c(=S)sc2c(=O)n(-c3ccccc3)c(SCC(=O)NCc3ccco3)nc21,i,?,20µM*,>57,-5%,-3%
O=C(Nc1ccc2c(c1)OCO2)c1cc(C2CC2)on1,.,9%,7%,.,1%,7.9µM*
COc1ccccc1-c1cc(C(=O)Nc2cc(C)n(Cc3ccc(Cl)cc3)n2)no1,>77,?,3.2µM*,>57,-6%,-1%
Cc1nc(N)sc1-c1csc(Nc2ccccn2)n1,.,-22%,-23%,.,-11%,13µM*
CCC(=O)Nc1cccc(NC(=O)CSc2nnc(C(C)C)n2CC)c1,>77,?,13µM*,>57,11%,0%
SMILES,GBA mod,TSHR agonist,HEK293 cAMP cs,PK Bst,ERK AVP inh,FLuc inh
CCC(=O)c1ccc(OCC(=O)Nc2nn3cnnc3s2)cc1,i,-1%,-13%,>57,32µM*,-5%
CCOC(=O)c1cc(-c2ccc(N)cc2)sc1N,>77,-8%,4%,?,-32%,13µM*
Cc1ccc(Cn2c(SCCN3CCOCC3)nc3c2c(=O)n(C)c(=O)n3C)cc1,?,9%,2%,>57,-9%,1%
COc1ccc(-c2nc3cnc(OC)nc3n(CCC#N)c2=O)cc1,.,-3%,15%,.,-6%,-5%[11.4 µM]
NC(=O)c1ccsc1NC(=O)COc1ccccc1,>77,-17%,-6%,i,-21%,20µM*
c1ccc2sc(SCN(C3CCCCC3)C3CCCCC3)nc2c1,.,0%[11.4 µM],-3%[11.4 µM],.,-14%[11.5 µM],3%[11.4 µM]
c1ccc(-c2noc(C34CC5CC(CC(C5)C3)C4)n2)nc1,>77,.,14%,.,2%,16µM*
Cc1sc2nc(CN3CCOCC3)nc(NS(=O)(=O)c3ccc4c(c3)OCCO4)c2c1C,>77,5%,17%[2.29 µM],>57,-4%,-1%
O=C(O)CCn1cnc2c(=S)nc[nH]c21,.,2%[11.4 µM],2%[11.4 µM],.,-10%[11.5 µM],2%[11.4 µM]
Clc1ccc(Cn2ncc3c(N4CCCCC4)ncnc32)cc1,.,-11%,-16%,>57,?,1%
COc1ccccc1-c1cc(C(=O)NCc2ccco2)no1,13*,1%[11.4 µM],4%,>57,-1%,-26%
COC(=O)c1c(-c2ccc(F)cc2)csc1NC(=O)c1ccco1,.,?,4µM*,.,0%,13µM*
Cc1cc(O)c(NC(=O)c2ccc(Br)o2)cc1C,.,-9%[11.4 µM],2%[11.4 µM],.,-13%,?
O=c1[nH]c2ccccc2c2ccccc12,.,8%,-9%,.,-25%,0%
CC1CCc2nc(NC(=O)CN3CCOCC3)sc2C1 (stereo not given),>77,-3%,0%,>57,-15%,-9%
CCn1c(Cn2nnc(-c3ccccc3)n2)nnc1SCC(=O)Nc1ccccc1,9.6*,?,?,>57,-19%,1%
Fc1ccc2[nH]c3c(N4CCN(c5ccccc5)CC4)ncnc3c2c1,>77,18%,31%,i,10µM*,0%
c1ccc([C@H](c2cccc3c2ccc2ccccc23)[C@H](c2ccccc2)c2cccc3c2ccc2ccccc23)cc1,.,-4%[11.4 µM],-2%[11.4 µM],.,-2%[11.5 µM],2%[11.4 µM]
CSc1nc2nc(-c3ccccc3)cc(C(F)(F)F)n2n1,11*,29%,3%,>57,-21%,-4%
CN(C)c1ccc(-c2cncnc2NCc2cccs2)cc1,.,25%,-3%,.,?,0%[2.29 µM]
CC1(C)CC[C@]2(C(=O)O)CC[C@]3(C)C(=CCC4[C@@]5(C)CC[C@H](O)C(C)(C)C5[C@H](O)C[C@]43C)C2C1 (stereo not given in full),.,.,.,.,-13%,.
CCc1nnc(NC(=O)c2ccncc2)s1,>77,1%,-6%,>57,-10%,-4%
O=C(O)CCC(O)=C1S(=O)(=O)OCCOS1(=O)=O,.,-1%[11.4 µM],-2%[11.4 µM],.,-4%[11.5 µM],1%[11.4 µM]
Cc1ccc(NC(=O)N2CCC(c3nc4c(nnn4Cc4cccc(Cl)c4)c(=O)[nH]3)CC2)cc1,.,11%,6%,>57,?,0%
N#Cc1cccc(-c2cncnc2NCc2ccccc2)c1,.,?,?,.,5%,1%[2.29 µM]
CCOC(=O)c1c(C)[nH]c2cc(Br)c(O)cc12,>77,-5%,-6%,?,-13%,-25%
O=C(COC(=O)c1ccc[nH]c1=O)c1ccc(Cl)s1,>77,?,?,>57,-7%,-17%

# Compound activity: PubChem, National Center for Advancing Translational Sciences (NCATS)
